Shown are actives, neighbours in structure and some others; about 2.3% of the full set was active somewhere.
GLD-1 RNA inh: GLD-1-TGE RNA interaction inhibition (C. elegans); inhibition, % at 5.96 µM; purified GLD-1 + fluorescein TGE RNA, fluorescence polarization; 320,000 tested, 0.44% active; Q17339;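 active = percent inhibition above a per-plate cutoff, the plate mean of test compounds plus 3 SD, cut at about 30% in these data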;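 note: 0% = DMSO wells with GLD-1 and probe and 100% = wells lacking GLD-1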
Target sequence (Q17339 whole entry, looked up): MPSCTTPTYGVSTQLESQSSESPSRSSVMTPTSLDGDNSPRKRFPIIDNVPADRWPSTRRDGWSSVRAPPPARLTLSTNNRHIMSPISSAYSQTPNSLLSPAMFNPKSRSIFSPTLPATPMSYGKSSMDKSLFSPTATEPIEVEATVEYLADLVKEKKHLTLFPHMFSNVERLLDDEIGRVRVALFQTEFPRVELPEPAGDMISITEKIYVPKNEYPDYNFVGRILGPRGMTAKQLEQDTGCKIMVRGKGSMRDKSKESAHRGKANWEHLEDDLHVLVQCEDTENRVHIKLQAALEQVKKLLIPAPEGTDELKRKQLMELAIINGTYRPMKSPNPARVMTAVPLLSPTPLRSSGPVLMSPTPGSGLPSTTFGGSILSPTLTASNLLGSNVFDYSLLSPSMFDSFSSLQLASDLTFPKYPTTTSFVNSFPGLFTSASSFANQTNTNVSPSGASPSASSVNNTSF
Bim-Mcl-1: disrupts Bim peptide binding to human Mcl-1; Bead-based flow cytometry, Bim peptide-Mcl-1 binding; 190,000 tested, 0.1% active; inhibition, % at 10 µM; AID 1009; Q07820; in the data active = inhibition above about 40%;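 note: 0% = no compound tracer wells and 100% = peptide blocker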
Mcl1-Noxa inh: disrupts binding of human Mcl-1 to Noxa peptide; Q07820; TR-FRET Mcl-1/Noxa peptide binding, 2 h; inhibition, % at 21.7 µM; 220,000 tested, 1.5% active;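 active = compounds that cut the protein-peptide binding signal by more than 50% relative to plate controls in a single-dose test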;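 note: His-tagged Mcl-1 with rhodamine Noxa BH3 peptide and terbium anti-His antibody; 0% = Mcl-1 plus Noxa peptide wells and 100% = peptide-only wells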
Bcl-xL primary: Bcl-xL (human) inhibition | Q07817 | GST-Bcl-xL / FITC-Bim BH3 peptide fluorescence polarization | inhibition, % at 10.9 µM | 320,000 tested, 0.7% active | AID 2129;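 active = inhibition above the mean of all tested compounds plus 3 SD, cutoff set per campaign, cut at about 30% in these data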;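 note: 0% = DMSO wells and 100% = unlabeled Bim-BH3 peptide competitor; inhibitors lower millipolarization by displacing the labeled peptide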
Mcl1-Bid inh: disrupts binding of human Mcl-1 to Bid peptide; TR-FRET Mcl-1/Bid-Dy647 peptide binding, 1536-well; inhibition, % at 21.7 µM; 220,000 tested, 0.97% active; AID 1021;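 active = compounds that cut the binding signal by more than half at the single screening dose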;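 note: His-tagged Mcl-1 with europium anti-His antibody binding Bid BH3 peptide; 0% = Mcl-1 plus peptide wells and 100% = peptide-only wells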
MCL1-BIM inh: inhibitors of human MCL1 binding to BIM-BH3 peptide; Q07820; GST-MCL1 / FITC-Bim-BH3 fluorescence polarization; inhibition, % at 10.9 µM; 320,000 tested, 0.68% active; AID 2057;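 active = inhibition above the mean inhibition of all tested compounds plus 3 SD, set per campaign, cut at about 40% in these data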;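 note: 0% = DMSO wells and 100% = unlabeled Bim-BH3 peptide control; higher means more loss of mP so more displacement of Bim peptide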
* marks the source's active call; other numbers are inactive results; · = no result given; ! = not active in a repeat.

SMILES	GLD-1 RNA inh	Bim-Mcl-1	Mcl1-Noxa inh	Bcl-xL primary	Mcl1-Bid inh	MCL1-BIM inh
CC(C)c1ccc(NC(=O)Cn2ncn3c(cc4ccccc43)c2=O)cc1	2	·	·	11	·	15
CC(=O)c1ccc(N2CCN(S(=O)(=O)c3cn(C)c(C)n3)CC2)cc1	-1	·	·	-1	·	-6
CC(=O)COC(=O)C1CCN(S(=O)(=O)c2cc([N+](=O)[O-])ccc2Cl)CC1	2	·	8	4	11	18
O=C(c1ccco1)N1CCN(c2nc3ccccc3n3nnnc23)CC1	6	-1	25	41*	-28	30
NNC(=O)COc1ccccc1F	-5	47*	9	-6	3	-8
Clc1cccc(CN2CCSCC2)c1	3	·	·	6	·	6
CN1CCN(c2nc(-c3ccccc3O)nc3ccccc23)CC1	-1	·	·	2	·	1
COc1cc(/C=N/NC(=O)c2ccccc2O)ccc1OCC(=O)Nc1ccccc1	5	·	·	-5	·	-1
CC1(C)Oc2ccc3ccc(=O)oc3c2C[C@H]1O	3	·	-8	4	83*	4
Cc1c(O)cc2c(c1O)C(=O)CC(c1ccc(O)cc1)O2 (stereo unspecified)	2	1	86*	4	65*	18
COc1cc(OC)cc(C(=O)N[C@H](C(=O)Nc2nc3ccc(S(C)(=O)=O)cc3s2)C(C)C)c1	6	0	18	-8	-27	-13
CN(c1ccc(F)cc1)S(=O)(=O)c1ccc2[nH]cc(C(=O)O)c(=O)c2c1	4	0	12	5	58*	4
COc1ccc(NC(=O)/C(C#N)=C\c2ccc(Br)o2)cc1	0	·	17	0	-75	15
Cn1c(CNc2nc(-c3ccccc3)cs2)nnc1SCC(=O)N1CCc2ccccc21	6	51*	5	-2	-18	3
COc1ccc(CCNC(=O)c2c(O)c3ccccc3[nH]c2=O)cc1	7	·	·	1	·	3
N[C@@H](Cc1cc(I)c(Oc2ccc(O)c(I)c2)c(I)c1)C(=O)O	0	0	105*!	3	66*!	17
CCN(CC)c1ccc(Nc2nc(N3CCOCC3)c3ccccc3n2)cc1	4	3	54*	26	22	23
Cc1ccc(-c2nn(CC(=O)NCc3cc(-c4nn(C)c(=O)c5ccccc45)ccc3C)c(=O)c3ccccc23)cc1	2	1	-48	7	79*	3
Cc1ccc2nc(NC(=O)c3ccccn3)sc2c1	-8	-2	-16	2	-84	10
Cc1ccc(/C=N/NC(=O)c2ccc3nc[nH]c3c2)o1	5	·	55*	7	-8	9
CCOC(=O)c1ccc(S(=O)(=O)N2CCC(C(=O)NCC3CCCCC3)CC2)cc1	7	·	·	-1	·	-9
N#C/C(=C\c1ccc(C(=O)O)cc1)c1nc2sc3c(c2c(=O)[nH]1)CCCC3	·	·	74*	·	13	·
Fc1ccc2[nH]c3c(NCc4ccccc4)ncnc3c2c1	6	·	·	9	·	4
COc1cc(OC)cc(C(=O)NCC(=O)OCC(=O)N2c3ccccc3NC(=O)C2(C)C)c1	-5	-1	10	0	-10	2
Cc1ccc(-c2nn(-c3ccccc3)cc2C(N)=O)o1	-11	0	51*	-6	-21	-14
SMILES	GLD-1 RNA inh	Bim-Mcl-1	Mcl1-Noxa inh	Bcl-xL primary	Mcl1-Bid inh	MCL1-BIM inh
COc1ccc(-n2c(=O)cc(N3CCOCC3)[nH]c2=O)cc1	1	-3	10	0	92*	4
Cc1cccc(S(=O)(=O)c2c(N)n(Cc3ccco3)c3nc4ccccc4nc23)c1	69*	2	20	37*	0	17
COc1ccc(CN2C(=O)c3cccnc3C2O)cc1 (stereo unspecified)	9	0	25	-3	92*	2
COc1ccc(CCNc2ncnc3cc(OC)c(OC)cc23)cc1OC	·	0	10	·	-21	·
[O-][n+]1ccccc1/C=C/c1ccccc1	1	·	·	3	·	7
CC(NC(=O)c1ccco1)C(=O)OCC(=O)N1CCCCCC1 (stereo unspecified)	1	·	·	1	·	2
COc1ccc(-c2cc(=O)oc3cc(OC(C)C(=O)O)ccc23)cc1 (stereo unspecified)	4	-3	13	0	29	0
N=C(N)c1ccc(/C=C/c2ccc(C(=N)N)cc2O)cc1	-38	·	66*	1	-92	3
CC(C)c1ccc(S(=O)(=O)/N=C2/C=CC(=O)c3ccccc32)cc1	·	0	78*	·	0	·
COc1ccc(NS(=O)(=O)c2ccc(N3CCCC3)c(NC(=S)Nc3cccc(S(=O)(=O)N(C)C)c3)c2)cc1	-1	-8	62*	9	-17	5
O=C(Nc1nnc(S(=O)(=O)N2CCN(c3ccc(F)cc3)CC2)s1)c1ccco1	7	·	·	8	·	14
CC(=O)Oc1ccc(C(=O)[C@H]2[C@H]3C(=O)N(c4ccc(C)cc4)C(=O)[C@H]3[C@@H]3C=CC=NN32)cc1	38*	1	13	29	-49	25
Oc1[nH]c2ccccc2c1N=Nc1ccc(F)cc1	-27	0	17	-70	-15	-191
O=C(Cc1ccccc1[N+](=O)[O-])Nc1ccc2c(c1)OCO2	-8	1	8	-3	-9	-13
O=C(Nc1ccc2oc(-c3cccnc3)nc2c1)c1ccc2c(c1)OCCO2	-8	11	53*	-50	41	-67
CC(=O)Nc1ccc(-c2csc(NC(=O)C3CC(=O)N(c4ccc5c(c4)OCCO5)C3)n2)cc1 (stereo unspecified)	0	·	87*	5	-31	3
O=c1c(=NNc2ccccc2Cl)c(=O)c2ccccc12	·	-3	33	·	57*	·
Nc1nc(-c2cccs2)c(CC(=O)O)s1	-6	-1	30	2	-48	-5
COc1cc(O)c2c(c1)OC(c1ccc(O)cc1)CC2=O (stereo unspecified)	7	-5	17	-2	1	2
FC(F)(F)c1ccncc1-c1nnnn1-c1ccc(Cl)cc1	-1	·	-9	4	69*	8
COc1ccc(NC(=O)C2CCN(C(=O)Nc3ccccc3)CC2)cc1S(=O)(=O)N(C)C	6	·	·	4	·	3

Screening data: PubChem BioAssay, several laboratories
